The supplement of paper PMC7156485
± gives the standard deviation of the averaged measurements.

Experiments:
Settings in all cases: concentration: 10 µM; 24 h
HCC1569 [1] = assay: cell number relative to DMSO (% of DMSO); higher = more cells (less growth inhibition / toxicity)
Method in brief: (§1)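 HCC1569 and TDF cells (800 per well, 384-well plates, RPMI with 10% FBS) were treated with compounds at 10 µM for 24 h at 37 °C, in triplicate. Cells were fixed in 3.7% formaldehyde and stained with a rabbit anti-H1.0 antibody, an AlexaFluor 647 secondary and DAPI; six fields per well were imaged at ×10. H1.0 nuclear intensity or cell number is expressed as percent of the plate DMSO control, taking the median of replicates. HCC1569 values were smoothed for positional effects.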

TDF [2] = assay: as above
Method in brief: as §1

TDF [3] = assay: H1.0 immunofluorescence intensity relative to DMSO (% of DMSO); higher = stronger H1.0 induction, active = 120 or more
Method in brief: as §1

HCC1569 [4] = assay: H1.0 immunofluorescence intensity relative to DMSO (% of DMSO); higher = stronger H1.0 induction, active = 140 or more
Method in brief: as §1
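Throughout, for H1.0 immunofluorescence intensity relative to DMSO: TDF is a line of transformed human dermal fibroblasts of mesenchymal origin.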
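Throughout, for cell number relative to DMSO: TDF denotes transformed human dermal fibroblasts of mesenchymal origin.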

SMILES | cell number (HCC1569 [1]) | cell number (TDF [2]) | H1.0 immunofluorescence intensity (TDF [3]) | H1.0 immunofluorescence intensity (HCC1569 [4])
O=c1c(-c2ccc(O)cc2)coc2cc(O)cc(O)c12 | 97.6 | 100 | 96.6 (inactive) | 104 (inactive)
CN(C)c1ccc(O)c2c1CC1CC3C(N(C)C)C(=O)C(C(N)=O)=C(O)C3(O)C(=O)C1=C2O (stereo unspecified) [Minocycline] | 107 | 101 | 110 (inactive) | 88.6 (inactive)
CC(O)C(CO)NC(=O)C1CSSCC(NC(=O)C(N)Cc2ccccc2)C(=O)NC(Cc2ccccc2)C(=O)NC(Cc2c[nH]c3ccccc23)C(=O)NC(CCCCN)C(=O)NC(C(C)O)C(=O)N1 (stereo unspecified) [Octreotide] | 106 | 98.5 | 103 (inactive) | 98.9 (inactive)
O=C1Nc2ccc(Cl)cc2C(C#CC2CC2)(C(F)(F)F)O1 (stereo unspecified) [Efavirenz] | 101 | 98.5 | 97.6 (inactive) | 111 (inactive)
CCCCCC(O)C=CC1C(O)CC(O)C1CC(=O)CCCCC(=O)O (stereo unspecified) [6-Keto-prostaglandin F1a] | 101 | 91.3 | 102 (inactive) | 108 (inactive)
COC1C=COC2(C)Oc3c(C)c(O)c4c(c3C2=O)C(=O)C(=CNN2CCN(C)CC2)C(=C4O)NC(=O)C(C)=CC=CC(C)C(O)C(C)C(O)C(C)C(OC(C)=O)C1C (stereo unspecified) [Rifampicin] | 104.2 ± 0.92 | 106 ± 1.9 | 94.5 (inactive) | 103 (inactive)
NC(=O)c1ccc(-c2nc(-c3ccc4c(c3)OCO4)c(-c3ccccn3)[nH]2)cc1 | 95.7 | 106 | 95.9 (inactive) | 136 (inactive)
CC1CCN=C(N)S1.Cl (racemic) | 98.5 | 103 | 108 (inactive) | 100 (inactive)
CC1(C)CC(NC(=O)C(=O)Nc2ccc(Cl)cc2)CC(C)(C)N1 | 104 | 107 | 91 (inactive) | 99.1 (inactive)
CCCCCC(O)C=CC1C(O)CC(O)C1CC=CCCCC(=O)O (stereo not drawn) [8-Epi-prostaglandin F2a] | 102 | 110 | 96.2 (inactive) | 100 (inactive)
CCCCCCCCC=CCCCCCCCC(=O)O [Oleic Acid] | 105 | 103 | 91.8 (inactive) | 87.8 (inactive)
CCCCCCCCCCCCCC=CC(O)C(CO)NC(=O)CCCCC (stereo unspecified) [C6 Ceramide] | 100 | 59.7 | 151 (active) | 101 (inactive)
CC(=O)NCCc1ccc(O)c(O)c1 [N-Acetyldopamine monohydrate] | 101 | 111 | 96.7 (inactive) | 91.4 (inactive)
CCCCCCCCCCCCCCCC(=O)NCCc1ccc(O)c(O)c1 [Palmitoyl dopamine] | 92.7 | 101 | 101 (inactive) | 105 (inactive)
